# Measurements as given in the supplement of paper PMC3545927.
# The list shows a part of the results. The hit rate among all sequences tested is not known here.
# B1: HC2217 (peptide)
# chain: CAEVVTSSWVAGNASASA
# B2: HC1841 (peptide)
# chain: CANTPCSGSWAGNASASA
# B3: HC1756 (peptide)
# chain: CAMEECSQGLAGNASASA
# B4: HC1920 (peptide)
# chain: CATTPCSGCWAGNASASA
# B5: HC84 (peptide)
# chain: CAVVCLSMSYAGNASASA
# B6: HC544 (peptide)
# chain: CASFLVFFCFAGNASASA
# B7: HC541 (peptide)
# chain: CAGTHGLVSFAGNASASA
# B8: FS-3227 (peptide)
# chain: CARLKRQPCAAGNASASA
# B9: FS-2219 (peptide)
# chain: CARLKRALDFAGNASASA
# B10: FS-1907 (peptide)
# chain: CARLKRVEDQAGNASASA
# B11: FS-2992 (peptide)
# chain: CARLKRQVTEAGNASASA
# B12: HC833 (peptide)
# chain: CAVLATATPPAGNASASA
# B13: FS-1075 (peptide)
# chain: CARSVRSTRDAGNASASA
# B14: FS-2328 (peptide)
# chain: CARDARSVRDAGNASASA
# B15: FS-2204 (peptide)
# chain: CARDARMSDAAGNASASA
# B16: FS-2821 (peptide)
# chain: CARSVRFISNAGNASASA
# B17: FS-2413 (peptide)
# chain: CAREDRAVRDAGNASASA
# B18: FS-581 (peptide)
# chain: CACHLRRFRSAGNASASA
# B19: FS-384 (peptide)
# chain: CATNHRIFRSAGNASASA
# B20: FS-1397 (peptide)
# chain: CARGGRIFRSAGNASASA
# B21: HC594 (peptide)
# chain: CARGGRDAVIAGNASASA
# B22: FS-703 (peptide)
# chain: CAQMHRKFRSAGNASASA
# B23: FS-327 (peptide)
# chain: CAFLWRSFRSAGNASASA
# B24: HC2078 (peptide)
# chain: CAVVCCSMTYAGNASASA
# B25: FS-3012 (peptide)
# chain: CARNRRLVSDAGNASASA
# B26: FS-2896 (peptide)
# chain: CARCDRDNTEAGNASASA
# B27: FS-1912 (peptide)
# chain: CARNRRGAITAGNASASA
# B28: FS-2909 (peptide)
# chain: CAREDRGAYTAGNASASA
# B29: HC1482 (peptide)
# chain: CACFDSTVTEAGNASASA
# B30: FS-3011 (peptide)
# chain: CARNRRHVTEAGNASASA
# B31: FS-3010 (peptide)
# chain: CARNRRALRDAGNASASA
# B32: FS-709 (peptide)
# chain: CARNRRHHRDAGNASASA
# B33: HC1479 (peptide)
# chain: CAFSYDTRCFAGNASASA
# B34: HC2105 (peptide)
# chain: CALDVVCCSMAGNASASA
# B35: FS-560 (peptide)
# chain: CARNRRHPRSAGNASASA
# B36: FS-2733 (peptide)
# chain: CARNRRSILDAGNASASA
# B37: FS-2049 (peptide)
# chain: CARNRRVAEAAGNASASA
# B38: HC1002 (peptide)
# chain: CAVGRVVLSGAGNASASA
# B39: FS-2048 (peptide)
# chain: CARNRRTHEFAGNASASA
# B40: HC330 (peptide)
# chain: CARIPQAILDAGNASASA
# B41: FS-2577 (peptide)
# chain: CARNRRSLSGAGNASASA
# B42: HC1160 (peptide)
# chain: CALMPQLPGIAGNASASA
# B43: HC1306 (peptide)
# chain: CAPDYNPPLVAGNASASA
# Molecular target: furin, P09958
# Assay: furin cleavage Z-score vs untreated control; higher = more cleavage, active = 3.5 or more, inactive = 1 or less, 8 variable residues between constant flanks
# Summary of the method: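 Cleavage by purified furin was measured on 8-mer peptides fused to a cDNA oligonucleotide and held on magnetic beads by their N-terminus. Reactions (0.01 ml, 1:10 enzyme:substrate) ran 7.5, 15 or 30 min in 50 mM HEPES pH 7.5 with CaCl2 and NaCl. Released DNA was adapter-tagged by PCR and sequenced, with read counts giving abundance. Log counts versus furin-free reactions were lowess-adjusted and scaled by median absolute deviation to give the cleavage Z-score.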
# Sequence of furin, P09958 (P09958 whole entry): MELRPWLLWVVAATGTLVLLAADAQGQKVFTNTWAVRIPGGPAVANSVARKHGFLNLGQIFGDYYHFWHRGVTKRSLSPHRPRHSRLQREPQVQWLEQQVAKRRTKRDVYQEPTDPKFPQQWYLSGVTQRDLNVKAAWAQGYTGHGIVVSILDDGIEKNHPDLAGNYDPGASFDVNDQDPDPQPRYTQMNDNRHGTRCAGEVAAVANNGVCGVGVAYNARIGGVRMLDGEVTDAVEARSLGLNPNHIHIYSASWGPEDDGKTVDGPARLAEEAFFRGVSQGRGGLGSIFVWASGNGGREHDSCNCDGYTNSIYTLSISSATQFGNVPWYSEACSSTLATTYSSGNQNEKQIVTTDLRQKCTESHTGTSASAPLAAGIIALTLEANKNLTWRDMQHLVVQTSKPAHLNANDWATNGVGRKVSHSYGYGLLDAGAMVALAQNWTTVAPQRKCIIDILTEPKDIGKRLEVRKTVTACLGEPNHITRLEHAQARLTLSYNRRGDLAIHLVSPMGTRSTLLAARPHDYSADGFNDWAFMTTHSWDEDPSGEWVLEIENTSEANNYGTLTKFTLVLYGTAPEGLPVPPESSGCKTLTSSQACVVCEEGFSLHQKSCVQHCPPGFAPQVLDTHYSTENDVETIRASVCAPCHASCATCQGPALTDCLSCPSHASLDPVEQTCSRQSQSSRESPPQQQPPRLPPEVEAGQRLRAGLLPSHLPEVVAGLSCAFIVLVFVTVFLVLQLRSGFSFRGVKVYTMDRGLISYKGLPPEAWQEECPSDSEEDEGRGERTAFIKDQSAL
Sequence,furin cleavage Z-score (7.5 min),furin cleavage Z-score (15 min),furin cleavage Z-score (30 min)
B1,0.949 (inactive),3.4,-0.0256 (inactive)
B2,-0.658 (inactive),-0.9 (inactive),-0.678 (inactive)
B3,0.411 (inactive),1.43,1.65
B4,-0.899 (inactive),-0.942 (inactive),-0.88 (inactive)
B5,0.288 (inactive),-0.622 (inactive),-0.642 (inactive)
B6,-1.06 (inactive),-0.337 (inactive),-0.101 (inactive)
B7,1.37,0.474 (inactive),1.36
B8,0.299 (inactive),-0.962 (inactive),-0.478 (inactive)
B9,6.13 (active),7.48 (active),7.29 (active)
B10,-1.61 (inactive),0.449 (inactive),-0.817 (inactive)
B11,11.3 (active),12 (active),11.2 (active)
B12,-0.698 (inactive),-1.92 (inactive),-0.599 (inactive)
B13,9.44 (active),11 (active),9.05 (active)
B14,2.71,4.77 (active),5.93 (active)
B15,-1.21 (inactive),0.407 (inactive),0.769 (inactive)
B16,-2.17 (inactive),-0.565 (inactive),1.32
B17,-1.11 (inactive),0.317 (inactive),-0.31 (inactive)
B18,-0.297 (inactive),-0.28 (inactive),0.354 (inactive)
B19,1.71,2.99,5.79 (active)
B20,7.37 (active),8.25 (active),7.16 (active)
B21,0.336 (inactive),0.26 (inactive),0.331 (inactive)
B22,6.07 (active),8.69 (active),6.07 (active)

Sequence,furin cleavage Z-score (7.5 min),furin cleavage Z-score (15 min),furin cleavage Z-score (30 min)
B23,-0.934 (inactive),-0.656 (inactive),-0.629 (inactive)
B24,-0.433 (inactive),0.0813 (inactive),-0.381 (inactive)
B25,0.716 (inactive),3.37,2.68
B26,-0.96 (inactive),-0.486 (inactive),-1.77 (inactive)
B27,5.06 (active),6.46 (active),7.54 (active)
B28,-0.191 (inactive),0.288 (inactive),-1.31 (inactive)
B29,0.967 (inactive),-0.854 (inactive),-1.23 (inactive)
B30,12.2 (active),12.5 (active),9.58 (active)
B31,7.62 (active),8.24 (active),7.01 (active)
B32,8.79 (active),10.1 (active),7.04 (active)
B33,-0.0881 (inactive),-0.998 (inactive),0.0108 (inactive)
B34,-0.768 (inactive),-1.48 (inactive),-0.867 (inactive)
B35,11.3 (active),13.7 (active),8.58 (active)
B36,6.77 (active),9.44 (active),8.76 (active)
B37,2.16,3.37,3.98 (active)
B38,-0.201 (inactive),2.15,-1.8 (inactive)
B39,-0.109 (inactive),-0.137 (inactive),0.595 (inactive)
B40,-0.397 (inactive),0.0404 (inactive),0.351 (inactive)
B41,5.26 (active),5.66 (active),6.3 (active)
B42,1.4,1.95,0.83 (inactive)
B43,0.58 (inactive),-1.42 (inactive),-0.164 (inactive)
